Reference: PubChem BioAssay AID743025 (Vanderbilt Specialized Chemistry Center, 2013)
Values without a mark were called inactive. The source made the active and inactive calls.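 How the source made its calls: active means IC50 below 10 µM at human M5 in a calcium flux test, acting as a negative modulator; inactive means the rest.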

Biological target: Muscarinic acetylcholine receptor M5 (Homo sapiens) (UniProt P08912)
Assay: inhibition of ACh-evoked M5 calcium signal – cell-based, single concentration, human M5 (AID 743025)
Conditions: CHO-K1 hM5, ACh EC80 calcium flux, Fluo-4; at 10 µM; hits give low values

Muscarinic acetylcholine receptor M5 (Homo sapiens), sequence (P08912 whole entry, looked up): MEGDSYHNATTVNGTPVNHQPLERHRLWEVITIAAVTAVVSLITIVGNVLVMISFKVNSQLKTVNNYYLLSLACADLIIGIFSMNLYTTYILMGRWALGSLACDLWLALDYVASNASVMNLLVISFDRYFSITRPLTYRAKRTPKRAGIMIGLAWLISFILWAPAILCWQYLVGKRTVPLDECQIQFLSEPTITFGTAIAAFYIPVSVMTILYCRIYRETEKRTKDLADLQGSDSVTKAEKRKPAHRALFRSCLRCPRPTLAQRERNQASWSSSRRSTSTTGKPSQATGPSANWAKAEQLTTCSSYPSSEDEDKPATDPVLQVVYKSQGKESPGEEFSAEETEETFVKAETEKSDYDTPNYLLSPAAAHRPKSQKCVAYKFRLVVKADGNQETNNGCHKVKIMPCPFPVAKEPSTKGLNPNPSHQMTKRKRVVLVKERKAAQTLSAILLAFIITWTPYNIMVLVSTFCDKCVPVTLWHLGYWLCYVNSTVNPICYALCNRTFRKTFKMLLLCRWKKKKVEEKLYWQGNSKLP

| SMILES | activity remaining |
| --- | --- |
| CN(C)c1ccc(C(=O)N2CCN3C(=O)c4ccccc4C23c2ccccc2)cc1 (configuration not stated) | 88% |
| O=C(c1ccccn1)N1CCN2C(=O)c3ccccc3C12c1ccc(Cl)cc1 (configuration not stated) | 88.9% |
| CC(C)(C)NC(=O)N1CCCN2C(=O)c3ccccc3C12c1ccccc1 (configuration not stated) | 83.3% |
| O=C(c1cccnc1)N1CCN2C(=O)c3ccccc3C12c1ccc(Cl)cc1 (configuration not stated) | 82.6% |
| O=C1c2ccccc2C2(c3ccccc3)N1CCN2C(=O)C(Cl)(Cl)Cl (configuration not stated) | 55.1% (active) |
| O=C(c1cc(F)cc(F)c1)N1CCN2C(=O)c3ccccc3C12c1ccc(Cl)cc1 (configuration not stated) | 3.53% (active) |
| O=C(c1ccc(F)cc1)N1CCN2C(=O)c3ccccc3C12c1ccc(Cl)cc1 (configuration not stated) | 78.8% |
| O=C(Nc1cccc(Cl)c1)N1CCN2C(=O)c3ccccc3C12c1ccccc1 (configuration not stated) | 83% |
| Cc1ccc(S(=O)(=O)N2CCN3C(=O)c4ccccc4C32c2ccccc2)cc1 (configuration not stated) | 73.4% |
| Cc1ccc(C23c4ccccc4C(=O)N2CCN3C(=O)c2ccc(F)cc2)cc1 (configuration not stated) | 14.1% (active) |
| Cc1ccc(C23c4ccccc4C(=O)N2CCN3C(=O)c2cc(F)cc(F)c2)cc1 (configuration not stated) | 2.43% (active) |
| O=C1c2ccccc2C2(c3ccccc3)N1CCN2C(=O)C1CCCC1 (configuration not stated) | 97.8% |
| O=C(c1ccc(OC(F)(F)F)cc1)N1CCN2C(=O)c3ccccc3C12c1ccc(Cl)cc1 (configuration not stated) | 1.2% (active) |
| O=C(c1ccc(F)cc1)N1CCCN2C(=O)c3ccccc3C12c1ccc(Cl)cc1 (configuration not stated) | 76% |
| C[C@H]1CN(Cc2ccccc2)[C@]2(c3ccc(Cl)cc3)c3ccccc3C(=O)N12 | 73.1% |
| CCOc1ccc(C(=O)N2CCN3C(=O)c4ccccc4C23c2ccccc2)cc1 (configuration not stated) | 61.1% |
| O=C(c1cccc(C(F)(F)F)c1)N1CCN2C(=O)c3ccccc3C12c1ccc(Cl)cc1 (configuration not stated) | 1.89% (active) |
| Cc1ccc(C23NCCN2C(=O)c2ccccc23)cc1 (configuration not stated) | 77.4% |
| O=C(c1cccc(C(F)(F)F)c1)N1CCN2C(=O)c3ccccc3C12c1ccc(F)cc1 (configuration not stated) | 0.24% (active) |
| Cc1cccc(C(=O)N2CCN3C(=O)c4ncccc4C23c2ccccc2)c1 (configuration not stated) | 68.9% |
| O=C1c2ccccc2C2(c3ccccc3)N(Cc3ccc(F)cc3)CCN12 (configuration not stated) | 80.8% |
| O=C(Nc1ccc(F)cc1F)N1CCN2C(=O)c3ccccc3C12c1ccc(Cl)cc1 (configuration not stated) | 77.2% |
